# Out of some 410,000 compounds screened, about 18,000 (4.4%) were called active. Inconclusive results (about 7%) are left out. Shown is part of a subset that was picked to be rich in actives. Unmarked numbers belong to inactive results. Rule as the data show it: active = activity change below about -60%; inconclusive = no clear call, values can overlap the other calls; inactive = above about -39%.
# Assay: qHTS Assay for inhibitors of the human cytomegalovirus (HCMV)
# Conditions: HFF cells, HCMV-luciferase reporter, 72 h; at 57.5 µM; hits give low values
# In short: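 Compounds were evaluated in HFFs infected with an HCMV luciferase reporter virus (MOI 1 PFU/cell). Luciferase in lysates collected 72 h post infection served as the replication measure.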
# % is scaled to controls: 0 for no effect and ±100 for the full control effect.
row,SMILES,"activity change, negative = inhibition"
1,CC1CCCN(S(=O)(=O)c2ccc3[nH]c(=O)cc(C(=O)NCCc4ccc(Cl)cc4)c3c2)C1 (stereo unspecified),-16.9%
2,N=c1n(CCc2ccccc2)c2ccccc2n1Cc1ccccc1F,-70.6% (active)
3,Cc1ccc(C)c(N2CCN(C(=O)Cc3c(C(=O)O)c(C)cn3C)CC2)c1,7.89%
4,Cc1cccc(CC(=O)N2CC(=O)Nc3ccc(F)cc3C2c2ccccc2)c1 (stereo unspecified),12%
5,COc1ccccc1CNS(=O)(=O)CC12CCC(CC1=O)C2(C)C (stereo unspecified),6.14%
6,OC[C@@H]1CN(Cc2ccncc2)C[C@H](n2cnc3c(N4CCN(c5ccccc5)CC4)ncnc32)O1,-88% (active)
7,O=C(Nc1cc(C(F)(F)F)ccc1Cl)c1cc2nc(-c3ccc4c(c3)OCO4)cc(C(F)(F)F)n2n1,4.65%
8,CCN(CCCNC(=O)c1cc2cc3cc(OC)ccc3nc2s1)c1ccccc1,44.1%
9,CN(CC(=O)NCc1cccnc1)S(=O)(=O)c1cc(Cl)ccc1Cl,-21.9%
10,COc1cc(Br)c(-c2sc(Nc3ccccc3)n[n+]2-c2ccccc2)cc1OC,25.2%
11,Fc1ccccc1Oc1ncnc2c1oc1ccccc12,-3.15%
12,O=C(NCc1nnc(SCC(=O)N2CCC(Cc3ccccc3)CC2)o1)c1ccco1,-25.7%
13,CC1CCN(C(=O)c2ccc3c(c2)NC(=O)CN3)CC1,-12.7%
14,Cc1ccc(C)c(S(=O)(=O)c2nnn3c2nc(N2CCOCC2)c2sccc23)c1,28.6%
15,COc1ccc(S(=O)(=O)N2CCCC(C(=O)Nc3ccc(NC(=O)c4ccccn4)cc3)C2)cc1 (stereo unspecified),62.8%
16,Cc1ccc(C)c(N2CCN(S(=O)(=O)c3c(C)[nH]c(C)c3C(=O)N3CCCC3)CC2)c1,-31.6%
17,CC(=N\NC(=O)c1cc(Br)ccc1O)/C(=N/O)C(=O)Nc1ccccc1,0%
18,Cc1cc(=O)oc(C)c1C(=O)Nc1cnc2ccccc2c1,38.4%
19,Cc1cccc(-n2ncc(C(=O)N3CCN(c4ccc(Cl)cc4)CC3)c2C2CCN(C(=O)OC(C)(C)C)CC2)c1,0%
20,CC(C)[C@@H](NC(=O)OC(C)(C)C)C(=O)NCC1CCC(C(=O)N[C@@H](Cc2ccccc2)C(=O)O)CC1 (stereo partly specified),-17.7%
21,Cc1ccc2nc(COc3cccc(NC(=O)c4cccc(Cl)c4)c3)cc(=O)n2c1,9.28%

row,SMILES,"activity change, negative = inhibition"
1,O=C(CN1CCSCC1)N/N=C/c1ccc(F)cc1F,-10.6%
2,Cc1ccccc1Nc1scc(-c2ccc(Br)cc2)[n+]1-c1ccccc1C,-68.6% (active)
3,CCc1ccc(Nc2nn3c(=O)c4cc5c(cc4nc3s2)OCO5)cc1,9.55%
4,Cc1ccc(S(=O)(=O)NCC(=O)OCC(=O)N2CCc3ccccc32)cc1,-5.73%
5,O=C1NCC(Nc2ccccc2)C(=O)N1 (stereo unspecified),-7.88%
6,Cc1ccc(-c2csc(NC(=O)C3=COCCO3)n2)cc1C,-61.5% (active)
7,CCN(CC)c1ccc(C2C(C(N)=O)=C(C)Nc3nc(SCc4ccccc4)nn32)cc1 (stereo unspecified),-90.4% (active)
8,Cc1cc(C)c2oc(C(=O)Nc3c(C(=O)Nc4ccccc4)oc4ccccc34)cc(=O)c2c1,8.41%
9,CCN(CC)CCCNC(=O)c1ccc2c(=O)n(Cc3ccc4c(c3)OCO4)c(=S)[nH]c2c1,69.4%
10,CCc1ccc(N(CC)c2ncnc3nc[nH]c23)cc1,-84.7% (active)
11,CCS(=O)(=O)c1ncc(N(Cc2ccc(F)cc2)Cc2ccco2)c(C(=O)Nc2cc(C)ccc2C)n1,-29.7%
12,CCOc1cccc2c1N[C@@H](c1ccc(C(=O)O)cc1)[C@H]1CC=C[C@@H]21,-5.85%
13,COc1ccc(S(=O)(=O)NCC(c2ccc(N(C)C)cc2)N2CCCC2)cc1 (stereo unspecified),-4.35%
14,O=C(NCc1ccco1)c1cccc(-c2ccc3nncn3c2)c1,15.7%
15,C[C@H]1Cn2cnc(C(=O)N[C@@H](Cc3c[nH]c4ccccc34)C(=O)OC(C)(C)C)c2C(=O)N1,16%
16,Cc1cc(C)c(NC(=O)Cn2c(SCC(=O)NCc3ccccc3)nc3ccccc32)c(C)c1,-0.705%
17,CN(c1ccccc1)S(=O)(=O)c1cc(C(=O)OCC(=O)N2CCN(C(=O)c3ccco3)CC2)ccc1Cl,-12%
18,CC(=O)N1CCN(c2ccc(NCc3ccc(C(C)C)cc3)cc2)CC1,-36.3%
19,Cc1c(NC(=O)C(C)Oc2cccc(Cl)c2)c(=O)n(-c2ccccc2)n1C (stereo unspecified),-25%
20,Cn1c(CCC(=O)OCC(=O)NCc2ccccc2Cl)nc(=O)c2ccccc21,14.9%
